Screening data (PubChem BioAssay)
Compounds with a hit are over-represented: about 2.2% of the library has one in this group of screens.
VACV Venus inh – qHTS for Stage-Specific Inhibitors of Vaccinia Orthopoxvirus: Venus Reporter Primary qHTS; hit rate 0.46% among 330,000; Potency, µM (series often up to 36.5 µM), usual class: inhibitors; Vaccinia virus Venus reporter expression, fluorescence; calls by dose curve; tested in A549 cells; also: nearly all actives have a fitted effect of over 30% in size
FBPA Giardia inh – qHTS Assay for Inhibitors of Fructose-1,6-bisphosphate Aldolase from Giardia Lamblia. purified Giardia FBPA. Potency, µM (titrated, usually from 59.6 µM), usual class: inhibitors. A8B2U2. hit rate 0.71% among 290,000; active = well fitted inhibition curve with a large enough effect; inconclusive = small, poorly fitted or top-dose-only effect, or effect the other way; also: nearly all actives have a fitted effect of over 55% in size
Target sequence (A8B2U2 whole entry, looked up): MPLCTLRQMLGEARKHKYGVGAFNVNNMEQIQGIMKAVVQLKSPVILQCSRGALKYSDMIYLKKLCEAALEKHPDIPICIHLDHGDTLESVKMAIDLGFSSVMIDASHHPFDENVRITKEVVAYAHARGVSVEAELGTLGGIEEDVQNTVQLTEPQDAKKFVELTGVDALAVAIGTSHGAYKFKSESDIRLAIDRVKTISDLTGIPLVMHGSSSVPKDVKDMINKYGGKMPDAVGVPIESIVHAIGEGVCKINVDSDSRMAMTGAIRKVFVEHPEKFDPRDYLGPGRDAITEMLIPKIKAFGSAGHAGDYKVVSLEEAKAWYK
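Giardia FBPA (40 nM reagent) was preincubated 10 min at RT with compound (up to 57.5 uM final), then substrate plus GAPDH/TPI/NAD/arsenate coupling system with diaphorase/resazurin was added; resorufin fluorescence (525/598 nm) was read after 20 min.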
FMDV antiviral – High Throughput Screening for Foot and Mouth Disease Virus Antivirals; AID 1159524, 2015; FMDV antiviral cell-based qHTS; Potency, µM (highest dose often 57.9 µM), most hits filed as inhibitors; hit rate 1.2% among 410,000; calls by dose curve; tested in HEK293T cells; also: read-out not given here; nearly all actives have a fitted effect of over 45% in size
VACV mCherry inh – qHTS for Stage-Specific Inhibitors of Vaccinia Orthopoxvirus: mCherry Reporter Primary qHTS; hit rate 0.63% among 310,000; AID 720579, 2013; Potency, µM (highest dose often 36.5 µM), usual class: inhibitors; Vaccinia virus mCherry reporter infection, fluorescence; calls by dose curve; tested in A549 cells; also: nearly all actives have a fitted effect of over 35% in size
Each line names hits and unclear results; the compound was inactive in the other large screens.

CCOC(=O)c1c(C)n(-c2ccccc2)c2ccc(OC(=O)c3ccccc3NC(=O)C(C)(C)C)cc12	FMDV antiviral inconclusive (no result: FBPA Giardia inh)
O=C(COC(=O)C1(c2ccccc2F)CCCC1)NCc1ccc2c(c1)OCO2	none
COc1cc(CCC(=O)Nc2ccc(S(=O)(=O)N3CCCC3)cc2)cc(OC)c1OC	none (no result: VACV Venus inh, FBPA Giardia inh, VACV mCherry inh)
CCOC(=O)Cc1nn(Cc2nc(-c3ccc(C#N)cc3)cs2)c(=O)c2ccccc12	FMDV antiviral 17.8µM
COc1cc(NC(=O)C2CC(c3c(F)cccc3Cl)=NO2)cc(OC)c1OC (configuration not stated)	FMDV antiviral 25µM
NC(=O)[C@@H]1[C@@H]2C(=O)N(c3ccc(F)cc3)C(=O)[C@@H]2[C@H]2C=Cc3ccccc3N21	FBPA Giardia inh inconclusive
c1ccc(-n2nnnc2Sc2ncnc3sc4c(c23)CCCC4)cc1	FMDV antiviral 28.2µM
O=C(CCS(=O)(=O)c1ccc(F)cc1)Nc1nnc(-c2ccc(F)cc2)o1	VACV Venus inh inconclusive, VACV mCherry inh 10µM (no result: FBPA Giardia inh)
O=C(Nc1ccc(Br)cc1)c1ccc(F)c(S(=O)(=O)N2CCN(c3ccccn3)CC2)c1	FMDV antiviral inconclusive
CC[C@]12c3[nH]c4cc(-c5ccco5)ccc4c3CCN1C(=O)[C@@H](CC(=O)NCC13CC4CC(CC(C4)C1)C3)C[C@@H]2C(=O)N1CCN(C(=O)c2ccco2)CC1	VACV Venus inh inconclusive, FMDV antiviral inconclusive, VACV mCherry inh 7.1µM (no result: FBPA Giardia inh)
COc1ccc(C(=O)/C=C2/C(=O)Nc3ccccc32)cc1	FMDV antiviral 3.2µM (no result: VACV Venus inh, VACV mCherry inh)
CCc1c(C)nc2ncnn2c1NCCc1ccc(Cl)cc1	FMDV antiviral 14µM
Nc1nc(=O)n(C2OC(CO)C(O)C2O)cc1F (configuration not stated)	VACV mCherry inh 2µM (no result: FBPA Giardia inh)
COc1ccccc1-c1cc(C(F)(F)F)nc(S(=O)(=O)CCCC(=O)N2CCOCC2)n1	VACV Venus inh inconclusive, FMDV antiviral 22µM, VACV mCherry inh inconclusive
CCCCc1c(-c2ccccc2OC)ncn1CCc1cccc(F)c1	FMDV antiviral inconclusive (no result: FBPA Giardia inh)
Cc1c(N=C2C=CC(=O)c3ccccc32)c(=O)n(-c2ccccc2)n1C	VACV Venus inh inconclusive, FBPA Giardia inh 17.7µM, FMDV antiviral 35.5µM, VACV mCherry inh inconclusive
Cc1ccc(NC(=O)c2ccc3c(c2)OCCO3)cc1C	FMDV antiviral 13µM
Cc1nc(Nc2ccccc2)sc1-c1ccccc1	VACV Venus inh inconclusive
O=C(Nc1cccc(Nc2ccccc2)c1)c1cnn2c1NC(=C1CC1)C=C2C(F)F	none (no result: FBPA Giardia inh, FMDV antiviral)
COc1cc2c(cc1OC)C(c1ccc(-c3ccccc3Cl)o1)=NCC2	none (no result: VACV Venus inh, VACV mCherry inh)
CCOc1cccc(CC(=O)NCc2ccc3c(c2)CCN3C(=O)c2cccc(C)c2)c1OCC	VACV Venus inh inconclusive, FMDV antiviral 14µM, VACV mCherry inh inconclusive (no result: FBPA Giardia inh)
COc1cccc(-c2ccc(O)c(CNC(c3ccccc3)c3ccc(Cl)cc3)c2)n1 (configuration not stated)	none (no result: FBPA Giardia inh)
O=C(c1ccc(Cl)cc1)C(CN1CCCC1)c1ccccc1 (configuration not stated)	FBPA Giardia inh inconclusive, FMDV antiviral 25µM (no result: VACV Venus inh, VACV mCherry inh)
COc1ccccc1NC(=O)NCCCl	VACV Venus inh 10µM, VACV mCherry inh 10µM
COc1ccc(CC(=O)NCc2ccc3c(c2)CCN3C(=O)c2cccc(C)c2)cc1	FMDV antiviral inconclusive (no result: FBPA Giardia inh)
O=C(NCCc1ccccc1)c1ccc2c(c1)OCCO2	FMDV antiviral 1.78µM (no result: FBPA Giardia inh)
CCCCCCCCCCCCC/C=C/C(O)C(COP(=O)(O)OCCN)NC(=O)CCCCCCCCCCCCCCCCC (configuration not stated)	none (no result: VACV Venus inh, FMDV antiviral, VACV mCherry inh)
O=C(Nc1ccccc1F)c1ccc2c(Cl)c3c(nc2c1)CCC3	FMDV antiviral 10µM (no result: FBPA Giardia inh)
COc1ccc(N2CSC3=C(C#N)C(c4cccs4)CC(=O)N3C2)cc1 (configuration not stated)	FBPA Giardia inh 0.5µM (no result: VACV Venus inh, VACV mCherry inh)
C=C1C=C(C(F)F)n2ncc(C(=O)NCc3ccccc3OC)c2N1	none (no result: FBPA Giardia inh, FMDV antiviral)
Cc1oc(-c2ccc(Cl)cc2)nc1CS(=O)CC(=O)N1CCN(c2cccc(C(F)(F)F)c2)CC1 (configuration not stated)	FMDV antiviral 32µM, VACV mCherry inh inconclusive (no result: FBPA Giardia inh)
O=C(CCc1ccccc1)NC(=S)Nc1cccc(C(=O)O)c1	none
CN1CCN(C(=O)c2ccc(Cl)c(S(=O)(=O)N3CCCCC3)c2)CC1	none (no result: VACV Venus inh, VACV mCherry inh)
COC(=O)c1c(NC(=O)/C=C/C(=O)O)sc(C)c1-c1ccc(C)cc1	VACV Venus inh inconclusive, FBPA Giardia inh inconclusive, VACV mCherry inh inconclusive
Cc1csc(SCC(=O)c2cc(C)n(Cc3cccs3)c2C)n1	VACV Venus inh inconclusive, FMDV antiviral 11µM
O=C(O)c1cccc(N2C(=O)c3ccc(C(=O)c4cccc([N+](=O)[O-])c4)cc3C2=O)c1	none
CC(C)c1cccc(NC(=O)COC(=O)c2ccccc2OCc2cccc(Br)c2)c1	none (no result: FBPA Giardia inh, FMDV antiviral)
ICC[n+]1csc2ccccc21	none (no result: FBPA Giardia inh, FMDV antiviral)
OC[C@@H]1CN(Cc2ccc(-c3ccccc3)cc2)C[C@H](n2cnc3c(NC4CCC4)ncnc32)O1	FMDV antiviral 18µM (no result: FBPA Giardia inh)
COc1ccc(CN(Cc2ccccc2)C(C)=O)cc1COc1ccc(NC(C)=O)cc1	none (no result: FBPA Giardia inh, FMDV antiviral)
